In PubChem BioAssay (NCI):
This is part of a sample that, as a whole, favours compounds with a hit. Of some 83,000 tested, about 20% had one in any assay.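 Cells were grown in 96-well plates and exposed to the test compound at a single concentration for 48 hours; results are reported as percent growth, with values below 10 considered active.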 A number with no mark means an inactive call. Activity calls are given as the source filed them.

What follows are compounds tested on HCT-116 colon (assay: NCI-60 one-dose screen, 48 h (100 = growth as untreated, 0 = no growth, -100 = all killed)). Details: 10 µM unless noted.

| SMILES | growth |
| --- | --- |
| COc1cc(C2CC(c3ccc(C)cc3)=NN2C(C)=O)ccc1Oc1ccnc2cc(Cl)ccc12 (configuration not stated) | 52.8% |
| O=c1c(O)cccn1CCCNCCCN(CCCn1cccc(O)c1=O)CCCn1cccc(O)c1=O | 108% |
| CCCCCCCCSc1ncnc2c1ncn2CO | 66.8% |
| O=C1Cc2cc(CCN3CCN(CCOCCO)CC3)c(Cl)cc2N1Cc1ccc(-c2ccccc2-c2nn[nH]n2)cc1 | 87.8% |
| COC(=O)c1ccc2c(c1)nc(-c1ccc(O)c(OC)c1)n2-c1cc(C(C)(C)C)[nH]n1 | 93.5% |
| COc1cc(/C=C/c2nnc(-c3cc(-c4ccccc4)n[nH]3)o2)cc(OC)c1OC | 119% |
| CCOC(=O)c1c2c(c(C)n1Cc1ccc(OC)cc1)-c1nc(N)ncc1CC2 | 94.8% |
| O=C(Nc1ccncc1)C(=O)c1cn(S(=O)(=O)c2cccc(F)c2)c2ccccc12 | 19.5% |
| Nc1nc(N)c([N+](=O)[O-])c(=O)[nH]1 | 110% |
| NC(=O)N/N=C/c1ccc(Br)o1 | 105% |
| COc1ccc(C2CC(c3cccc(Nc4ccnc5cc(Cl)ccc45)c3)=NN2C=O)cc1 (configuration not stated) | 7.09% (active) |
| O=Nc1ccc(O)c(=O)cc1 | 2.12% (active) |
| c1ccc(-n2nnnc2-c2cccc3ccccc23)cc1 | 14.9% |
| CCCn1cnc2c1c(=O)n(CCCCC(C)=O)c(=O)n2C | 96.8% |
| O=C(/C=C/c1cccnc1)NCCCCC1CCCN(C(=O)c2ccccc2)C1 (configuration not stated) | 7.85% (active) |
| CCC(C)CC(C)C(=O)c1c(O)ccn(O)c1=O (configuration not stated) | 22.7% |
| CC/C=C\C=C/C(=O)N/C=C/CC1Cc2cccc(O)c2C(=O)O1 (configuration not stated) | 33.8% |
| COC(=O)CC1=C(C)/C(=C/c2[nH]c(-c3ccc[nH]3)cc2OC)N=C1C | -33.6% (active) |
| CCC(c1ccccc1)c1noc(CCN(CC)CC)n1 (configuration not stated) | 92% |

| SMILES | growth |
| --- | --- |
| CCCCCCCC/C=C/CCCCCCCC1=NC(C)(C)CN1CC(C)O (configuration not stated) | -85% (active) |
| N#CCCCCCn1c2ccccc2c2c3c(c4c5ccccc5[nH]c4c21)C(=O)N(O)C3=O | -33.3% (active) |
| COc1ccc(-c2nn(-c3ccccc3)cc2/C=C2\SC(=S)N(CCc3ccc(O)cc3)C2=O)cc1 | 90.2% |
| C/C(=N/N=C(N)N)c1ccc(Cl)cc1 | 85.7% |
| COc1ccc(-c2noc(N)c2-c2cc(OC)c3c(c2)OCO3)cc1 | 20% |
| COc1ccc(-c2c(-c3cc(OC)c(OC)c(OC)c3)noc2N)cc1 | 8.77% (active) |
| Cc1nn(-c2ccc(Br)cc2)c2nc3c(nc12)C(=O)C(=O)c1ccccc1-3 | 86.3% |
| CCN(CC)c1ccc(C(O)C2=CC(=O)c3ccccc3C2=O)cc1 (configuration not stated) | -9.43% (active) |
| CCCCCCCCCCCCCCCCN=C(CC(=O)O)C(=O)O | 87.2% |
| OC(CCC(O)(c1ccccc1)c1ccccc1)(c1ccccc1)c1ccccc1 | 80.5% |
| Cc1cc(C)n2nc(SCC(=O)Nc3sc4c(c3C(N)=O)CCC4)nc2n1 | 97.2% |
| C=Cc1nn2c(CCC(=O)c3nc4ccccc4[nH]3)nnc2s1 | 98.5% |
| COc1ccc(Nc2nccc(N3CCN(c4c5ccc(Cl)cc5nc5ccc(OC)cc45)CC3)n2)cc1 | 24% |
| NNC(=O)C1CC2c3ccccc3C1c1ccccc12 (configuration not stated) | 108% |
| COc1ccc2c(c1)C(=O)/C(=C/c1cccc(OCC(=O)c3ccccc3)c1)CC2 | 72.1% |
| CN=C(NC)N/N=C(C)\C=N\NC(=NC)NC | 105% |
| O=Cc1c[nH]c2ccc(NC(=O)OCc3ccccc3)cc12 | 98.9% |
| COc1ccc(-c2nnc(COc3ccc(NC(=O)Nc4cc(C(F)(F)F)cc(C(F)(F)F)c4)cc3F)o2)cc1 | 2.49% (active) |
